The campaign covered roughly 200,000 compounds. About 65 (0.03%) were called active. The entries come from a sample that favours actives as a whole. A number with no mark means an inactive call.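 Rule for the calls: active = over 50% inhibition of tissue-nonspecific alkaline phosphatase at 20 µM in the single-dose screen; inactive = the rest.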

The target in this assay is Alkaline phosphatase, tissue-nonspecific isozyme (Homo sapiens) (UniProt P05186). Description: blockers of alkaline phosphatase TNAP activity – biochemical, luminescent, high phosphate acceptor level, uHTS, primary screen (AID 1135).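 Note: plate controls were DMSO wells for no effect and EDTA-quenched wells as full inhibition for full effect.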 The note with it: purified TNAP, CDP-star luminescence, 1 M DEA; at 20 µM; stronger effect = higher value.
Sequence of Alkaline phosphatase, tissue-nonspecific isozyme (Homo sapiens) (P05186 whole entry, looked up): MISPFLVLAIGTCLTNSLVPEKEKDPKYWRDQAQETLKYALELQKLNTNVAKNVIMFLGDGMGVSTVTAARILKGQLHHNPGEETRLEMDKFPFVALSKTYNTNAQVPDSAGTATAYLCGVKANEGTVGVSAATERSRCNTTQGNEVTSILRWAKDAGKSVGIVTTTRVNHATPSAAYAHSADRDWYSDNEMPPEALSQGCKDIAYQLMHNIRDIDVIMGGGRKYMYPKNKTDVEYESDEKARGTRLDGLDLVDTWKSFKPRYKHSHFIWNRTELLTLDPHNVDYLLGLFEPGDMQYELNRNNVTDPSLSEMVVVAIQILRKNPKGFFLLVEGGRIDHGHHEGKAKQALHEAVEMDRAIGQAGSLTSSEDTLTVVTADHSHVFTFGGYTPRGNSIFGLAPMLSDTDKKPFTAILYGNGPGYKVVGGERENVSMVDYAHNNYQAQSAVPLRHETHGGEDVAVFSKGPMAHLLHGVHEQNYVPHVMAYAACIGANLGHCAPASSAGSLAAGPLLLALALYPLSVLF
Usually inhibition stands for the change of the read-out against control, counted positive when it falls. On to `COc1ccc(Cl)cc1NC(=O)[C@@H]1CCCN1C(=O)c1cccs1`, for which the inhibition is 1%.
As for `Cc1ccsc1C1C(C#N)=C(N)OC2=C1C(=O)CC(C)C2` (configuration not stated), the inhibition is -0.4%.
Then `O=C(/C=C/c1ccc(F)cc1)NC(=S)NNC(=O)c1cccnc1`, with -2.2%; and `COc1ccc(/C=C/C(=O)c2cc(Br)ccc(=O)c2O)cc1`, with 12.7%; and `CC(CCc1ccccc1)NCC(O)c1cccc([N+](=O)[O-])c1` (configuration not stated), with -4.1%.
In the case of `COc1ccc(Cl)cc1NC(=O)CN(C)Cc1ccc(OC)c(OC)c1`, the inhibition is 2.3%.
Then `O=C(CN1C(=O)/C(=C/c2ccccc2F)Sc2ccccc21)NCc1cccnc1`, with -4.7%; and `CC(C)Oc1ccc(Cc2n[nH]c(=S)n2Cc2ccccc2)cc1Cl`, with -3.4%; and `CC(=O)N/N=C/c1cc2c(cc1[N+](=O)[O-])OCO2`, with 2.5%.
Then `CC(C)(C)NC(=O)CN(C(=O)c1ccc(Cl)nc1)c1cccc2ccccc12`, with -2.9%.
Then `Oc1ccc(/C=N/N(Cc2ccccc2)c2ccccc2)cc1`, with -6.2%.
Regarding `O=C(NNc1cc(Cl)ccc1Cl)c1cccnc1Cl`, the inhibition is -3.3%.
Then `COc1ccc(Cl)cc1N(CC(=O)N1CCCCC1)S(C)(=O)=O`, with -2.8%.
Then `CN(C)S(=O)(=O)c1ccc(N2CCCC2=O)c([N+](=O)[O-])c1`, with -2.1%.
Then `CC(C)OC(=O)Cn1nc(C(F)(F)F)c2c1CCCC2`, with -1.6%; and `C/C(=N\NC(=S)NC(C)C)c1ccc(C(C)(C)C)cc1`, with 0.4%; and `CCCCC(CC)CNC(=O)CCCCn1c(=O)[nH]c2ccsc2c1=O` (configuration not stated), with -0.9%.
As for `Cc1ccc(NC(=O)c2sccc2C)cc1[N+](=O)[O-]`, the inhibition is 0.9%.
Then `Cc1ccc(C)c(-n2nnnc2SCC(=O)c2c(N)n(C)c(=O)n(C)c2=O)c1`, with -2.7%; and `CCC(=O)Nc1c(C)n[nH]c1C`, with -6.7%; and `O=C(CN1CCN(c2ccc(Cl)cc2)CC1)NCc1cccs1`, with -1.4%.
In the case of `Cc1no[n+]([O-])c1COc1ccccc1/C=C1\NC(=S)NC1=O`, the inhibition is 0.1%.
Then `COc1ccc(CCNC(=O)CSc2nc3[nH]ncc3c(=O)n2-c2cccc(C(F)(F)F)c2)cc1OC`, with 2.6%.
Then `Cc1cccc(NC(=S)Nc2ccc(Cl)c(Cl)c2)c1`, with -5.2%; and `Cc1[nH][nH]c(=O)c1C(c1ccc(-c2ccc(Cl)cc2)o1)c1c(C)[nH][nH]c1=O`, with 10.3%.
Then `Cc1ccc(S(=O)(=O)N(C)C)cc1NC(=O)COC(=O)C1COc2ccccc2O1` (configuration not stated), with -3.2%; and `CCOC(=O)/C(=N\Nc1cc(Cl)ccc1Cl)N1CCN(C)CC1`, with 3.4%.
In the case of `COc1ccc([N+](=O)[O-])cc1NC(=O)CC1SC(=Nc2cccc(C)c2C)N(/N=C(\C)c2ccc(C)cc2)C1=O` (configuration not stated), the inhibition was -3.9%.
Then `CCSc1ccccc1C(=O)Nc1ccc2c(c1)OCO2`, with -5.5%; and `Cc1nnc(SCc2cccc(Cl)c2)n(N)c1=O`, with -2.2%.
Then `O=C(O)c1ccc(NS(=O)(=O)c2ccc3c(c2)C(=O)c2cc(S(=O)(=O)Nc4ccc(C(=O)O)cc4)ccc2-3)cc1`, with 2.8%; and `COc1ccc(C)cc1NC(=O)C(Sc1ccccc1)c1ccccc1` (configuration not stated), with -3%.
Then `Cc1ccccc1Nc1nc(N)nc(CSc2nnc3ccccn23)n1`, with -3.4%.
In the case of `Cc1cccc(C2=N/C(=C/c3cccs3)C(=O)O2)c1`, the inhibition is -2.6%.
Then `CC(=O)c1sc(N/N=C/c2ccc(C(C)C)cc2)nc1C`, with 13.5%; and `COc1ccccc1Oc1ccc(N/C=C2/CCCC2=O)cc1`, with -1.1%.
Then `Cc1nc(CC(=O)NNS(=O)(=O)c2ccc(F)c(Cl)c2)cs1`, with -6.6%; and `CC(C)(C)C(=O)N1CCC[C@@]1(CO)C(=O)O`, with 1.3%; and `CC/C(Cc1ccccc1)=N/NC(=O)CCn1nnc2ccccc21`, with -4.6%.
Then `O=C(Nc1ccc(N2CCOCC2)cc1)c1ccc(-c2ccccc2[N+](=O)[O-])o1`, with 0.3%; and `CC(CNc1ccc([N+](=O)[O-])c2cccnc12)Nc1c([N+](=O)[O-])cc(C(F)(F)F)cc1[N+](=O)[O-]` (configuration not stated), with 13.7%; and `O=C(CC1SC(=Nc2ccccc2)N(Cc2ccccn2)C1=O)Nc1cccc(Cl)c1` (configuration not stated), with 3%.
`COc1ccc(N2C(=O)CC(Sc3n[nH]c(-c4ccc(C)cc4)n3)C2=O)cc1` (configuration not stated): the inhibition was -5.7%.
Then `CC1=C[C@H]2Cc3cc(C)cc(C)c3S(=O)(=O)[C@@H]2C=C1`, with 1.3%.
Then `O=C(NNC1CC(=O)N(c2cccc(Cl)c2)C1=O)c1cccnc1` (configuration not stated), with -3.4%; and `Cc1ccc(CSCC(N)C(=O)O)cc1` (configuration not stated), with 0.6%.
Then `O=C(Nc1ccc2c(c1)OCO2)c1sc2cc(Cl)ccc2c1Cl`, with 0.3%; and `Cc1cccc(NC(=O)c2ccc3nsnc3c2)c1C`, with -1.2%.
`C#CCCCc1nc2ccccc2c(=O)n1N`: the inhibition was -3.7%.
Then `CN1CCN(C(=O)/C(=C\c2ccc3c(c2)OCO3)NC(=O)c2cccs2)CC1`, with -3.5%; and `COCCn1c(SCC(=O)Nc2ccc3c(c2)CCC3)nc2ccccc2c1=O`, with -1.3%.
Then `O=C(COC(=O)[C@H](Cc1ccccc1)NC(=O)c1cccs1)Nc1cc(F)ccc1F`, with -1.2%; and `O=C(Nc1ccccc1C(=O)N1CCOCC1)c1ccc(Cl)cc1`, with -6.3%; and `CC(C)(C)n1nc2c(c1NC(=O)c1cc3ccccc3o1)CSC2`, with -7.4%.
As to `NS(=O)(=O)c1ccc(NC(=O)/C=C/c2ccccc2Cl)cc1`, the inhibition is 6.2%.
Then `CCOc1ccc(NS(=O)(=O)c2cc(C)c(C)cc2C)cc1`, with -1.7%.
Then `Oc1c(Br)cccc1/C=N/Nc1c(F)c(F)c(F)c(F)c1F`, with 4.6%; and `COc1ccc(C2CC(c3ccccc3)=NN2C(=O)c2ccc(Cl)c([N+](=O)[O-])c2)cc1` (configuration not stated), with 0.4%.
Then `COc1cc(C(=O)Nc2cc(C(F)(F)F)ccc2-n2cncn2)cc(OC)c1OC`, with -1.7%; and `COCCCNC(=O)CNC(=S)N(Cc1cc(OC)c(OC)c(OC)c1)C1CCCC1`, with -4.1%.
Regarding `Cc1ccc(/C(N)=N/OC(=O)COc2ccc(Cl)c(C)c2)cc1`, the inhibition is -6.6%.
Then `COc1ccc(NC(=O)CN(Cc2ccccc2)S(C)(=O)=O)cc1OC`, with -3.6%; and `O=C(NCc1ccncc1)NC12CC3CC(CC(C3)C1)C2`, with 2.3%; and `Cc1ccc(C)c(NS(=O)(=O)c2ccc(OCC(=O)NCc3cccnc3)cc2)c1`, with 3.1%.
Then `O=C(O)c1ccccc1-c1ccccc1C(=O)NCc1cccnc1`, with 3.5%.
Then `Cc1nnc(SC(C(=O)Nc2cc(Cl)cc(Cl)c2)c2ccccc2)[nH]c1=O` (configuration not stated), with 2.4%; and `COc1ccc(F)cc1C(=O)C1CCCN(C(=O)CCc2ccccn2)C1` (configuration not stated), with 0.9%; and `CCn1c(C(C)NC(=O)c2ccc(C)cc2)n[nH]c1=S` (configuration not stated), with -0.4%.
As for `CC(C)c1nc2sc3c(c2c(=O)n1N)CC(C)(C)OC3`, the inhibition was -1.5%.
For the compound `CCOC(=O)c1c(NC(=O)C2CC=CCC2C(=O)O)sc(C)c1CC` (configuration not stated), the inhibition was 2%.
As to `Cc1ccc(CN2CCN(/N=C/c3ccco3)CC2)c(C)c1`, the inhibition is -2%.
Then `CCOC(=O)c1[nH]ncc1CN1CCCC(C(=O)c2ccc(OC)cc2C)C1` (configuration not stated), with -5.9%; and `CCN(C(=O)CSc1nc2ccccc2n1CC)C1CCS(=O)(=O)C1` (configuration not stated), with -1.3%.
Then `COc1cccc(NC(=S)N(Cc2ccc(C)cc2)Cc2ccccn2)c1`, with -3.4%; and `COc1ccc(NC(=S)NCCN2CCC(C)CC2)cc1`, with -0.4%.
Then `O=C(CCCCCNC(=O)c1ccccc1)N/N=C/c1ccccc1`, with -6.8%; and `OCCC1CN(Cc2cccc(OC3CCCC3)c2)CCN1Cc1ccsc1` (configuration not stated), with -1.7%.
Turning to `N#Cc1c(NC(=O)CCCl)sc2c1CCCCC2`, the inhibition was 0.1%.
With `COc1cccc(C2CC(c3ccccc3)=NN2S(=O)(=O)c2ccccc2)c1OC` (configuration not stated), the inhibition is -5.8%.
For the compound `CC/C(O)=C1\C(=O)CC(C)(C)CC1=NCCc1nc2ccccc2[nH]1`, the inhibition was -0.3%.
On to `CCOc1ccc(C(=O)NC(=S)Nc2ccc(N3CCOCC3)c(Cl)c2)cc1[N+](=O)[O-]`, for which the inhibition is 1.7%.
As to `CCOC(=O)N/N=C/c1cn(Cc2ccccc2Cl)c2ccccc12`, the inhibition was 0.2%.
On to `COC(=O)C(C(=O)Nc1cccc(Cl)c1C)C1CCCC1` (configuration not stated), for which the inhibition is -6.6%.
Then `COc1ccc(CCc2nnc(CCC(=O)NCc3cnn(-c4ccccc4C)c3)o2)cc1`, with 1.5%; and `Cc1ccccc1CSCCNC(=O)c1ccc(N(C)S(=O)(=O)c2ccccc2)cc1`, with -8.8%; and `COCCN(CCOC)S(=O)(=O)c1ccc(/C(O)=C(\C#N)c2nc3ccccc3[nH]2)cc1`, with -5.5%.
With `O=C(Nc1cccc(Cl)c1)c1cc([N+](=O)[O-])ccc1N1CCN(CCO)CC1`, the inhibition was 2.5%.
Then `COc1cc(/C=C/C(=O)O)cc(S(=O)(=O)Nc2ccccc2SC)c1OC`, with 6.4%.
With `CCN1CCN(C(C(=O)NC2CCCC2)c2cc3c(cc2[N+](=O)[O-])OCO3)CC1` (configuration not stated), the inhibition was -2.4%.
Then `CN(C)c1ccc(/C=N/Nc2cc(N3CCOCC3)nc(N3CCOCC3)n2)cc1`, with -5.4%.
Then `CN(C)c1nccc(NCc2ccccc2)c1C#N`, with 0.6%.
Then `COc1ccc(OC)c(S(=O)(=O)Nc2cccc(-c3ccc4nncn4n3)c2)c1`, with -3.7%.

The record behind these values is PubChem BioAssay AID1135 (Sanford-Burnham Center for Chemical Genomics, 2008).
